# The supplement of paper PMC7156485
# How the values were obtained:
# Conditions in all cases: concentration: 10 µM; 24 h
# [1] = test system: HCC1569; assay: cell number relative to DMSO (% of DMSO); higher = more cells (less growth inhibition / toxicity)
# In short: (§1)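 Compounds were applied at 10 µM for 24 h at 37 °C, in triplicate, to HCC1569 and TDF cells. The cells were then fixed and stained for H1.0, and nuclei were counterstained with DAPI. Nuclear H1.0 intensity or cell number is reported relative to the plate control as a percent, taking the median of replicates. Smoothing for positional effects was applied to HCC1569 values only.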
# [2] = test system: TDF; assay: as above
# In short: as §1
# [3] = test system: TDF; assay: H1.0 immunofluorescence intensity relative to DMSO (% of DMSO); higher = stronger H1.0 induction, active = 120 or more
# In short: as §1
# [4] = test system: HCC1569; assay: H1.0 immunofluorescence intensity relative to DMSO (% of DMSO); higher = stronger H1.0 induction, active = 140 or more
# In short: as §1
# 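For H1.0 immunofluorescence intensity relative to DMSO in this document: TDF is a line of transformed human dermal fibroblasts of mesenchymal origin.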
# 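For cell number relative to DMSO in this document: TDF denotes transformed human dermal fibroblasts of mesenchymal origin.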
Compound,cell number [1],cell number [2],H1.0 immunofluorescence intensity [3],H1.0 immunofluorescence intensity [4]
CCCCN1CCC(COC(=O)c2cc(Cl)c(N)c3c2OCCO3)CC1.Cl,102,108,97.7 (inactive),104 (inactive)
CN1CCN(C2=Nc3cc(F)ccc3Cc3ccccc32)CC1 [Fluperlapine],104,102,100 (inactive),118 (inactive)
"O=C(O)c1ccccc1C(=O)Nc1ccc(-c2ccccc2)cc1 [2-[([1,1'-biphenyl]-4-ylamino)carbonyl]benzoic acid]",104,99.9,98.7 (inactive),95.6 (inactive)
CSc1ccc(C(=O)c2[nH]c(=O)[nH]c2C)cc1 [Enoximone],107,109,96.3 (inactive),105 (inactive)
CS(=O)c1ccc(-c2nc(-c3ccc(F)cc3)c(-c3ccncc3)[nH]2)cc1 (stereo unspecified),92.7,107,98 (inactive),104 (inactive)
O=C(O)C(=Cc1c(C(=O)O)[nH]c2cc(Cl)cc(Cl)c12)c1ccccc1,105,109,95.3 (inactive),85 (inactive)
Clc1ccc(Nc2nnc(Cc3ccncc3)c3ccccc23)cc1 [Vatalanib],103,103,97.2 (inactive),105 (inactive)
COc1ccc(-c2cc(=S)ss2)cc1 [Anethole-trithione],102,92.7,96.7 (inactive),103 (inactive)
O=C(CCCCCCC(=O)Nc1ccccc1)NO,101,95.7,121 (active),100 (inactive)
CN(C)S(=O)(=O)c1ccc2c(c1)C(=Cc1cc3c([nH]1)CCCC3)C(=O)N2,72.9,48,97.5 (inactive),184 (active)
"CC1CCC(C(C)(C)O)CC2=C1CCC2C (single isomer, unassigned; (-)) [(-)-Guaiol]",99.2,102,102 (inactive),106 (inactive)
Nc1c2c(nc3ccccc13)CCCC2 [Tacrine],102,97.1,95.7 (inactive),109 (inactive)
OCCC#Cc1nc(-c2ccc(F)cc2)c(-c2ccncc2)n1CCCc1ccccc1,91.8,105,82.7 (inactive),111 (inactive)
COc1ccc(C(C)=O)c(O)c1 [Paeonol],99,102,92.9 (inactive),101 (inactive)
CC(C)[N+]1(C)C2CCC1CC(OC(=O)C(CO)c1ccccc1)C2.[Br-] (stereo unspecified) [Ipratropium.Br],102,98,91.5 (inactive),110 (inactive)
CCc1cc(CCC2(C3CCCC3)CC(O)=C(Cc3nc4nc(C)cc(C)n4n3)C(=O)O2)cc(CC)n1 (stereo unspecified),97.3,106,87.6 (inactive),104 (inactive)
CCCCCC=CC=CC(O)CCCCCCCC(=O)O (racemic),103,96.8,103 (inactive),97 (inactive)
CC(=O)OCC(=O)[C@@]1(O)CC[C@H]2[C@@H]3CCC4=CC(=O)C=C[C@]4(C)[C@H]3[C@@H](O)C[C@@]21C,99.3,103,93.1 (inactive),101 (inactive)
Cc1[nH]c(C=C2C(=O)Nc3ccc(S(=O)(=O)N(C)c4cccc(Cl)c4)cc32)c(C)c1C(=O)N1CCN(C)CC1 [Met Kinase Inhibitor],81.6,59.6,92 (inactive),149 (active)
O=C(c1ccc(Cl)c(S(=O)(=O)NCC2CCCO2)c1)N1CCN(c2ncccn2)CC1 (stereo unspecified) [Adenosine Kinase Inhibitor],86.3,103,89.5 (inactive),116 (inactive)
Cl.O=C(O)C1=CCCN(CCON=C(c2ccccc2)c2ccccc2)C1 [NO-711 hydrochloride],100,93.9,94.2 (inactive),97.9 (inactive)
COc1ccc2c(OC)c3ccoc3nc2c1OC [Skimmianine],100,98.2,99.1 (inactive),96.2 (inactive)
COc1ccc2c(c1)CC[C@@H]1[C@@H]2CC[C@]2(C)[C@@H](NCCCCCCN3C(=O)C=CC3=O)CC[C@@H]12.O,97.6,109,99.9 (inactive),107 (inactive)
CC(C)(Sc1ccc(CCN(CCCCC2CCCCC2)C(=O)NC2CCCCC2)cc1)C(=O)O,101,107,95.7 (inactive),87.6 (inactive)
